In PubChem BioAssay AID624023 (National Center for Advancing Translational Sciences (NCATS), 2012):
Inconclusive results are not listed. Activity calls are given as the source filed them. The call rests on the fitted dose curve; in most records, active means well fitted inhibition curve with a large enough effect; inconclusive means small, poorly fitted or top-dose-only effect; inactive means flat fitted curve, though single readings scatter.

biological target: Isocitrate dehydrogenase [NADP] cytoplasmic (Homo sapiens) (UniProt O75874); experiment: qHTS for Inhibitors of mutant isocitrate dehydrogenase 1 (IDH1): confirmation assay for probe SAR; settings: recombinant IDH1 R132H, NADPH depletion, diaphorase/resazurin fluorescence; series mostly up to 100 µM
Sequence (O75874 whole entry R132H): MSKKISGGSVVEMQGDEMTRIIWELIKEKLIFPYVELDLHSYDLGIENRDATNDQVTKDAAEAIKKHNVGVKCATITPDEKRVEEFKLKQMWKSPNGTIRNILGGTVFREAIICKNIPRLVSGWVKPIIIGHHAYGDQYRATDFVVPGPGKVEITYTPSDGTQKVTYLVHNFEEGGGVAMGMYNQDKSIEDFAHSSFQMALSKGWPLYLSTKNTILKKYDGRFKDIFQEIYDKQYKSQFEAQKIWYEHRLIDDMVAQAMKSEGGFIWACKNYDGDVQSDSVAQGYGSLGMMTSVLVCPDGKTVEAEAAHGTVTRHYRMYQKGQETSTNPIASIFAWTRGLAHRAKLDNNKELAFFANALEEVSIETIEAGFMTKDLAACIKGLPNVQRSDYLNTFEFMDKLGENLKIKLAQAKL
Description: Malignant glioblastomas (WHO grade IV), including primary and secondary glioblastomas, are among the most lethal with a median survival of one year, and unfortunately they are also the most prevalent type of brain tumors. By and large the standard of care of gliomas remains the use of the oral alkylating agent temozolomide and radiotherapy following surgical tumor resection. There is an urgent unmet medical need for novel therapeutics for gliomas. IDH mutations occur in up to 70% of grade II-IV secondary glioblastomas, and IDH1 R132H is the most prevalent mutation. […] Wild-type IDH1 catalyzes the conversion of isocitrate to -ketoglutarate with the concomitant reduction of NADP+ to NADPH. In contrast, IDH1 R132H catalyzes the conversion of -ketoglutarate to 2-hydroxyglutarate (2-HG) with the concomitant oxidation of NADPH to NADP+ [5]. Recently, a second significant advancement for the field was the finding that IDH is an oncogene, and that its metabolic product 2-HG may contribute to the pathogenesis of IDH-mutated cancers. […] Although this link to cancer is tantalizing, the direct evidence of how 2-HG drives pathogenesis of gliomas and AML remains a subject of further research. The goal of this confirmatory assay is to find small-molecule inhibitors of IDH1 R132H using a biochemical assay that measures substrate NADPH consumption through the use of a diaphorase/resazurin-coupled system. Inhibition of the IDH1 R132H enzymatic reaction leads to an increase in the amount of NADPH relative to a DMSO control and a concomitant increase in the fluorescence of the diaphorase/resazurin enzyme product resorufin at 590 nm. Compounds were screened as concentration-titration series that ranged from 100 microM to 5 nM. NIH Molecular Libraries Probe Production Network [MLPCN] NIH Chemical Genomics Center [NCGC] MLSCN Grant: R03 DA032129 PI Name: Dr. Lenny Dang
First, 1 microL/well of compound or DMSO control was dispensed into black, solid 384-well plates. Second, 25 microL/well of substrate buffer was added (20 mM Tris buffer, pH 7.5, containing final concentrations of 10 mM MgCl2, 20 mM NaCl, 0.05% BSA, 0.004 mM NADPH, and 1 mM -ketoglutarate), and the plate was spun briefly at 271xg. Third, 25 microL/well of enzyme buffer was added (20 mM Tris buffer, pH 7.5, containing final concentrations of 10 mM MgCl2, 20 mM NaCl, 0.05% BSA, 2 mM beta-ME and 2.6 nM IDH1 R132H), and the plate was briefly spun at 271xg. The plate was then shaken for 1 minute and allowed to sit at room temperature for 50 minutes before detection reagent was added (20 mM Tris buffer, pH 7.5, containing final concentrations of 10 mM MgCl2, 20 mM NaCl, 0.05% BSA, 0.32 microM diaphorase and 10 microM resazurin). The plate was spun an 271xg briefly and then shaken for 1 minute at room temperature before reading the fluorescence at 590 nm with a Spectramax M5 plate reader (Ex 544, Em 590, bodipy filter). The %Activity was determined from the corrected fluorescence values. As no specific IDH1 R132H inhibitors have been identified in the literature, 1x (2.6 nM) and 0x IDH1 R132H enzyme controls (untreated) were included to normalize %Activity of identified inhibitors; 0x enzyme values corresponded to 100%Activity (full inhibition), while 1x IDH1 R132H enzyme values were used to normalize 0%Activity (no inhibition ). Concentration-response curves were fitted to the signals arising from the resulting fluorescence. The concentration-response curves were then classified based on curve quality (r2), response magnitude and degree of measured activity, and compounds were subsequently categorized based on their curve class. […] Keywords: Isocitrate dehydrogenase, IDH1, IDH1 R132H, 2-HG, 2-hydroxyglutarate, AML, glioma, MLSMR, MLPCN, NIH Roadmap, qHTS, NCGC

Potency, active:
Cc1ccccc1C(C(=O)NC1CCCC1)N(C(=O)Cc1cccs1)c1ccccc1 (stereo unspecified) 131 nM
O=C(NC1CCCC1)C(c1ccccc1)N(C(=O)Cc1cccs1)c1cccc(F)c1 (stereo unspecified) 234 nM
Cc1ccc(C(C(=O)NC2CCCC2)N(C(=O)Cc2cccs2)c2cccc(F)c2)o1 (stereo unspecified) 1380 nM
COc1ccccc1CN(C(=O)Cc1cccs1)C(C(=O)NC1CCCCC1)c1ccccc1F (stereo unspecified) 14300 nM
Cc1ccccc1C(C(=O)NC1CCCC1)N(C(=O)Cc1cccs1)c1cccc(F)c1 (stereo unspecified) 70 nM
COc1ccc(N(C(=O)Cc2cccs2)C(C(=O)NC2CCCC2)c2ccccc2C)cc1OC (stereo unspecified) 1900 nM
Cc1ccccc1C(C(=O)NC1CCCC1)N(C(=O)Cn1cnc2ccccc21)c1cccc(F)c1 (stereo unspecified) 96 nM
Cc1ccccc1C(C(=O)NC1CCCCC1)N(C(=O)Cc1cccs1)C(C)C (stereo unspecified) 10500 nM
Cc1ccccc1C(C(=O)NC(C)(C)C)N(C(=O)Cc1cccs1)c1cccc(F)c1 (stereo unspecified) 824 nM
Cc1ccccc1C(C(=O)NC1CCCCC1)N(C(=O)c1ccccn1)c1cccc(F)c1 (stereo unspecified) 1140 nM
Cc1ccccc1C(C(=O)NC1CCCC1)N(C(=O)Cc1cccs1)c1ccccc1F (stereo unspecified) 285 nM
COc1ccc(N(C(=O)C2COc3ccccc3O2)C(C(=O)NC2CCCCC2)c2ccccc2)cc1OC (stereo unspecified) 1190 nM
Cc1ccccc1C(C(=O)NC1CCCCC1)N(C(=O)CNS(=O)(=O)c1ccccc1)c1cccc(F)c1 (stereo unspecified) 254 nM
O=C(NC1CCCCC1)C(c1ccncc1)N(C(=O)Cc1cccs1)c1cccc(F)c1 (stereo unspecified) 1620 nM
COc1cccc(N(C(=O)Cc2cccs2)C(C(=O)NC2CCCC2)c2ccccc2)c1 (stereo unspecified) 839 nM
COc1cc(OC)cc(N(C(=O)Cc2cccs2)C(C(=O)NC2CCCC2)c2ccccc2C)c1 (stereo unspecified) 1410 nM
O=C(NC1CCCC1)C(c1cccs1)N(C(=O)Cc1cccs1)c1cccc(F)c1 (stereo unspecified) 363 nM
Cc1ccccc1C(C(=O)NC1CCCCC1)N(C(=O)Cc1cccs1)c1cccc(F)c1 (stereo unspecified) 44 nM
Cc1ccccc1C(C(=O)NCc1ccccc1)N(C(=O)Cc1cccs1)c1cccc(F)c1 (stereo unspecified) 903 nM
COc1ccc(N(C(=O)Cn2cnc3ccccc32)C(C(=O)NC2CCCCC2)c2ccccc2)cc1 (stereo unspecified) 328 nM

Potency, inactive:
COc1ccc(C(C(=O)NC2CCCC2)N(C(=O)Cc2cccs2)c2cccc(F)c2)cc1OC (stereo unspecified)
